Data reported in PubChem BioAssay AID624126 (The Scripps Research Institute Molecular Screening Center, 2012).
Several values for one entry are separate records, joined by “and”; a condition that tells them apart may be missing. Equal entries are not always repeated. Hit rate of the full screen: of about 360,000 compounds, about 1,400 (0.39%) were called active. This excerpt belongs to a sample that is enriched for actives. A number with no mark means an inactive call.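 How the source made its calls: active means activation above its plate's cutoff, the mean activation of sample wells plus 3 SD; inactive means the rest.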

Target: Muscarinic acetylcholine receptor M4 (Homo sapiens) (UniProt P08173)
Sequence (P08173 whole entry, looked up): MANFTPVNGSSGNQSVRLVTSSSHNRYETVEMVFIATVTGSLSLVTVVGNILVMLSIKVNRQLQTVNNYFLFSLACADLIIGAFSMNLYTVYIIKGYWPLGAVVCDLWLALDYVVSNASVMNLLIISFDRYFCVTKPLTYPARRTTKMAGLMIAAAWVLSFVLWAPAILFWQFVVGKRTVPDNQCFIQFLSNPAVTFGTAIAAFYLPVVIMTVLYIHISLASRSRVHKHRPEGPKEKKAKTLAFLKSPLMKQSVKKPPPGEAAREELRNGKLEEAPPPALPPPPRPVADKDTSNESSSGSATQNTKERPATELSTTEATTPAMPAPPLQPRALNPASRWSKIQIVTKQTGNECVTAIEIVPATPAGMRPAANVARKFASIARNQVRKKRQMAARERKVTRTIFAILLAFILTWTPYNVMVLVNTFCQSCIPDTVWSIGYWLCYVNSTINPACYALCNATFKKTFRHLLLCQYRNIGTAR
Assay: CHRM4 PAMs potentiating acetylcholine calcium signal – CHO-K1 cells, Fluo-8 calcium fluorescence, primary screen (AID 624126)
Conditions: CHO-K1 hM4/Gqi5, Fluo-8 calcium fluorescence, ACh EC20; at 3 µM; hits give high values; 0% = ACh EC20, 100% = maximal ACh

| SMILES | activation |
| --- | --- |
| O=C(CCc1nc(-c2ccccc2)no1)Nc1cccc(C(=O)NC2CC2)c1 | 10.1% |
| CC(C)CCN1C(=O)c2ccc(C(=O)Nc3cccc(S(N)(=O)=O)c3)cc2C1=O | 23.1% (active) |
| O=C(c1cnccn1)N1CCN(S(=O)(=O)c2cccc(Cl)c2)CC1 | 1.28% |
| Cc1c(C=O)c2ccccc2n1CC(=O)O | 4.05% |
| COc1ccc(CN2C(=O)C(CC(=O)NC3CCCCC3)CC(C(=O)N3CCOCC3)=C2C)cc1 (stereo unspecified) | 0.19% |
| COc1cccc(C2=CC(=O)C[C@H](c3ccc(F)cc3)C2)c1OC | 2.96% |
| Cc1ccc(S(=O)(=O)N2CCCCC2)cc1C(=O)N1CCN(CCO)CC1 | 7.4% |
| CCCc1cc(=O)[nH]c(SCC(=O)N2CCN(S(=O)(=O)c3ccc(C)cc3C)CC2)n1 | -1.77% |
| CN(c1ccc2nc3ccccc3c(=O)n2n1)C1CCCCC1 | 11.4% |
| CCOC(=O)c1cnc2ccc(F)cc2c1Nc1ccc2c(c1)OCCO2 | 27.1% (active) |
| Cc1cc(Br)cn2c(Cc3ccsc3)c(-c3ccc(C#N)cc3)nc12 | -5.22% |
| COc1ccc2c(C)cc3nnnn3c2c1 | 5% |
| COc1ccccc1CN1CCCC(N2CCN(c3ccc(F)cc3)CC2)C1 (stereo unspecified) | -7.29% |
| CCCCCN(C(=O)CCC(=O)OCC(=O)NC1CCC(C)CC1)c1c(N)n(CCCC)c(=O)[nH]c1=O (stereo unspecified) | 9.55% |
| CC(OC(=O)/C=C/c1ccccc1)C(=O)Nc1ccc(C(N)=O)cc1 (stereo unspecified) | 5.82% |
| COc1ccccc1Nc1ncc(C(C)=O)c(C)n1 | 2.09% |
| O=C(Nc1cc(F)ccc1F)c1ccc2c(=O)n3c(nc2c1)CCC3 | 3.59% |
| COc1cccc(CNCCc2c[nH]c3ccccc23)c1OCc1ccccc1F | -8.42% |
| CC1CN(CCCOc2ccccc2-c2ccccc2)CC(C)O1 (stereo unspecified) | -4.17% |
| O=c1c2ccccc2nc2n1C1(CCCCC1)Cc1ccccc1-2 | 21.2% (active) |
| O=C(Cn1c(=O)n(Cc2ccco2)c(=O)c2ccccc21)NCC1CCCO1 (stereo unspecified) | 5.16% |
| COCCNc1nnc(SCC(=O)NNC(=O)c2ccco2)s1 | 2.78% |
| Cc1nnc(SC(C(=O)Nc2cc(Cl)cc(Cl)c2)c2ccccc2)[nH]c1=O (stereo unspecified) | -2.22% |

| SMILES | activation |
| --- | --- |
| O=C(NCCOc1ccccc1)N1[C@H]2CC[C@@H]1C=C(c1ccc(F)cc1OCc1ccccc1)C2 | -2.49% |
| COc1ccc(-c2c(NC(=O)c3ccco3)oc3ccc(Cl)cc3c2=O)cc1 | 11.2% |
| CC(=O)NCC(=O)N(C)C(C(=O)Nc1ccc2c(c1)OCCO2)c1ccccc1 (stereo unspecified) | 16.8% (active) |
| COCCn1c(SCC(=O)Nc2ccc(F)cc2F)nc2c(c1=O)SCC2 | 0.05% |
| CCS(=O)(=O)Nc1cccc(-c2cc(-c3ccccc3)c3cc(C)ccc3n2)c1 | -23% |
| CCN1CN(Cc2ccccc2)CNC1=S | 10.7% |
| O=C(CCN1C(=O)c2ccccc2C1=O)NCCCn1ccnc1 | 8.67% |
| COc1ccc(/C=C/C(=O)N2CCCC2)cc1OC | 31.3% (active) |
| Cc1ccc(C(C(=O)NCc2ccco2)N(CC2CCCO2)C(=O)Cn2nnc3ccccc32)cc1 (stereo unspecified) | 4.26% |
| CCN(CC)S(=O)(=O)c1ccc2c3c(cccc13)C(=O)S2 | -6.1% |
| CC(=O)c1sc(N)nc1C | 3.44% and -1.75% |
| O=C1C=C(c2ccc(Cl)cc2)C(=O)N1Nc1ccccc1 | -7.82% |
| COc1ccc(C(=O)CN2C(=O)NC3(CCc4ccccc43)C2=O)c(OC)c1 (stereo unspecified) | 22.9% (active) |
| Cc1cc(C)c(C)c(S(=O)(=O)N2CCN(C(=O)c3ccc4c(=O)n5c(nc4c3)CCC5)CC2)c1C | -1.12% |
| CCCCOc1ccc(CON(C(C)=O)C(C)=O)cc1Cl | -9.39% |
| CCc1noc(C)c1C(=O)N1CCCC(N2CCN(c3ccc(F)cc3)CC2)C1 (stereo unspecified) | 20% (active) |
| O=C1c2cccc3cc(Br)cc(c23)C(=O)N1Nc1ccccc1 | 21.6% (active) |
| O=C(Nc1ccc(N2C(=O)c3cccc4cccc(c34)C2=O)cc1)c1ccc(N2CCCCC2)c([N+](=O)[O-])c1 | 4.02% |
| CCN1C(=O)c2cccc3c(S(=O)(=O)Nc4ccccc4O)ccc1c23 | 17.5% (active) |
| Cc1c(-c2cccc(Cl)c2)nc2ccccc2c1C(=O)OCC(=O)N(C)C1CCS(=O)(=O)C1 (stereo unspecified) | 22.5% (active) |
| Cc1sc2ncnc(N3CCC(C(=O)Nc4nc5ccc(Cl)cc5s4)CC3)c2c1C | 7.24% |
| Cn1c(SCC(=O)c2ccccc2)ncc(C(=O)Nc2ccc(F)cc2)c1=O | 21.6% (active) |
| CCOc1ccc2[nH]c(=O)c(C(c3nnnn3CCOC)N3CCOCC3)cc2c1 (stereo unspecified) | 33.2% (active) |
